Where “and” joins values, the source holds several entries; their conditions need not be identical. Identical values can stand only once. Out of some 5,500 compounds screened, about 2,000 (36%) were called active. Another 18% or so got no clear call; they are omitted. No stated cut-off is given here; in the data, active means normalized growth mostly below about 0.91 (no sharp cut-off); inconclusive means no clear call, values can overlap the other calls; inactive means mostly above about 0.92. The list shows a part of the results.
Assay: chemical genetic growth profiling, strain panel (AID 1159580);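 further: tested at 20 µM; growth read once vehicle control cultures reached saturation at 30 °C; 1 = growth at the plate median or of vehicle wells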
Details: S. cerevisiae deletion strains, growth OD

Measured: normalized growth

Nc1nc2c(c(=O)[nH]1)N(C=O)C(CNc1ccc(C(=O)N[C@@H](CCC(=O)O)C(=O)O)cc1)CN2 (stereo not given in full)
inactive: locus YAL021C, strain ccr4, stronger effect = lower value 0.973 | locus YAL026C, strain drs2, stronger effect = lower value 1 | locus YAL030W, strain snc1, stronger effect = lower value 0.969 | locus YBL061C, strain skt5, stronger effect = lower value 0.975 | locus YBR009C, strain hhf1, stronger effect = lower value 1.02 | locus YBR021W, strain FUR4, stronger effect = lower value 0.988 | locus YBR023C, strain chs3, stronger effect = lower value 0.971 | locus YBR171W, strain sec66, stronger effect = lower value 0.94 | locus YBR229C, strain ROT2, stronger effect = lower value 0.991 | locus YBR231C, strain swc5, stronger effect = lower value 0.943 | locus YBR279W, strain paf1, stronger effect = lower value 0.991 | locus YCL011C, strain gbp2, stronger effect = lower value 0.99 | locus YCL016C, strain dcc1, stronger effect = lower value 1.02 | locus YCL029C, strain bik1, stronger effect = lower value 0.985 | locus YCL061C, strain MRC1, stronger effect = lower value 0.964 | locus YCL069W, strain vba3, stronger effect = lower value 0.971 | locus YCR088W, strain abp1, stronger effect = lower value 0.971 | locus YDL005C, strain med2, stronger effect = lower value 0.963 | locus YDL035C, strain GPR1, stronger effect = lower value 1.01 | locus YDL040C, strain nat1, stronger effect = lower value 0.974 | locus YDL074C, strain BRE1, stronger effect = lower value 0.999 | locus YDL101C, strain DUN1, stronger effect = lower value 0.987 | locus YDL185W, strain tfp1, stronger effect = lower value 0.986 | locus YDL192W, strain arf1, stronger effect = lower value 0.981 | locus YDR001C, strain nth1, stronger effect = lower value 0.956 | locus YDR069C, strain doa4, stronger effect = lower value 0.94 | locus YDR101C, strain arx1, stronger effect = lower value 1 | locus YDR137W, strain rgp1, stronger effect = lower value 0.947 | locus YDR159W, strain sac3, stronger effect = lower value 1.01 | locus YDR162C, strain NBP2, stronger effect = lower value 1 | locus YDR195W, strain ref2 0.906 | locus YDR297W, strain sur2, stronger effect = lower value 0.972 | locus YDR318W, strain mcm21, stronger effect = lower value 0.985 | locus YDR334W, strain swr1, stronger effect = lower value 0.934 | locus YDR335W, strain msn5, stronger effect = lower value 0.964 | locus YDR388W, stronger effect = lower value 0.985 | locus YDR392W, strain spt3, stronger effect = lower value 1.1 | locus YDR502C, strain sam2, stronger effect = lower value 0.985 | locus YEL003W, strain gim4, stronger effect = lower value 0.971 | locus YEL037C, strain rad23, stronger effect = lower value 0.978 | locus YEL061C, strain CIN8 (second series), stronger effect = lower value 0.953 | locus YEL061C, strain CIN8, stronger effect = lower value 0.996 | locus YER015W, strain faa2, stronger effect = lower value 1.01 | locus YER016W, strain bim1, stronger effect = lower value 0.99 | locus YER110C, stronger effect = lower value 0.978 | locus YER111C, strain swi4, stronger effect = lower value 0.968 | locus YER155C, strain BEM2 (second series), stronger effect = lower value 0.954 | locus YER155C, strain BEM2, stronger effect = lower value 0.981 | locus YER167W, strain BCK2, stronger effect = lower value 0.993 | locus YFR010W, strain ubp6, stronger effect = lower value 0.931 | locus YGL078C, strain dbp3, stronger effect = lower value 0.967 | locus YGL086W, strain mad1, stronger effect = lower value 1 | locus YGL167C, strain pmr1, stronger effect = lower value 0.957 | locus YGL173C, strain kem1, stronger effect = lower value 0.966 | locus YGL227W, strain vid30, stronger effect = lower value 0.964 | locus YGL240W, strain doc1, stronger effect = lower value 0.94 | locus YGL248W, strain PDE1, stronger effect = lower value 0.982 | locus YGL253W, strain hxk2, stronger effect = lower value 0.986 | locus YGR135W, strain pre9, stronger effect = lower value 0.945 | locus YGR252W, strain gcn5, stronger effect = lower value 0.948 | locus YHR013C, strain ard1, stronger effect = lower value 0.972 | locus YHR027C, strain rpn1, stronger effect = lower value 0.972 | locus YHR030C, strain SLT2, stronger effect = lower value 0.993 and 0.985 | locus YHR079C, strain IRE1 (second series), stronger effect = lower value 0.989 | locus YHR079C, strain IRE1, stronger effect = lower value 1 | locus YHR094C, strain hxt1, stronger effect = lower value 0.984 | locus YHR129C, strain ARP1, stronger effect = lower value 0.99 | locus YHR142W, strain chs7, stronger effect = lower value 0.957 | locus YHR200W, strain rpn10, stronger effect = lower value 0.986 | locus YIL066C, strain RNR3, stronger effect = lower value 0.989 | locus YIL073C, strain SPO22, stronger effect = lower value 1.01 | locus YIL125W, strain kgd1, stronger effect = lower value 0.989 | locus YIR030C, strain dcg1, stronger effect = lower value 0.979 | locus YJL092W, strain hpr5, stronger effect = lower value 0.963 | locus YJL095W, strain BCK1 (second series), stronger effect = lower value 0.967 | locus YJL095W, strain BCK1, stronger effect = lower value 0.975 and 1.02 | locus YJL115W, strain asf1, stronger effect = lower value 0.949 | locus YJL129C, strain trk1, stronger effect = lower value 0.954 | locus YJL134W, strain LCB3, stronger effect = lower value 0.991 | locus YJL154C, strain vps35, stronger effect = lower value 0.959 | locus YJL164C, strain tpk1, stronger effect = lower value 1.02 | locus YJL166W, strain qcr8, stronger effect = lower value 0.932 | locus YJL168C, strain set2, stronger effect = lower value 0.981 | locus YJL187C, strain SWE1 (second series), stronger effect = lower value 0.985 | locus YJL187C, strain SWE1, stronger effect = lower value 0.977 | locus YJR043C, strain POL32, stronger effect = lower value 1.01 | locus YJR066W, strain TOR1, stronger effect = lower value 0.969 | locus YJR075W, strain HOC1, stronger effect = lower value 0.993 | locus YKL009W, strain mrt4, stronger effect = lower value 0.996 | locus YKL068W, stronger effect = lower value 0.991 | locus YKL085W, strain MDH1 (second series), stronger effect = lower value 0.979 | locus YKL085W, strain MDH1, stronger effect = lower value 0.979 | locus YKL160W, strain elf1, stronger effect = lower value 0.972 | locus YKL190W, strain CNB1, stronger effect = lower value 1 | locus YKR001C, strain vps1, stronger effect = lower value 0.997 | locus YKR026C, strain gcn3, stronger effect = lower value 0.961 | locus YKR091W, strain srl3, stronger effect = lower value 0.984 | locus YLL001W, strain dnm1, stronger effect = lower value 0.926 | locus YLL026W, stronger effect = lower value 0.948 | locus YLL041C, strain sdh2, stronger effect = lower value 0.976 | locus YLR027C, strain aat2, stronger effect = lower value 0.958 | locus YLR039C, strain RIC1, stronger effect = lower value 0.958 | locus YLR058C, strain SHM2, stronger effect = lower value 0.983 | locus YLR102C, strain apc9, stronger effect = lower value 0.989 | locus YLR113W, strain HOG1, stronger effect = lower value 1.02 | locus YLR221C, strain rsa3, stronger effect = lower value 1.01 | locus YLR258W, strain gsy2, stronger effect = lower value 1.01 | locus YLR262C, strain YPT6 (second series), stronger effect = lower value 0.941 | locus YLR262C, strain YPT6, stronger effect = lower value 1.02 | locus YLR268W, strain sec22, stronger effect = lower value 0.984 | locus YLR320W, strain mms22, stronger effect = lower value 1.01 | locus YLR330W, strain CHS5, stronger effect = lower value 0.988 | locus YLR342W, strain FKS1 (second series), stronger effect = lower value 1 | locus YLR342W, strain FKS1, stronger effect = lower value 0.955 | locus YLR357W, strain rsc2, stronger effect = lower value 0.928 | locus YLR370C, strain arc18, stronger effect = lower value 0.959 | locus YLR371W, strain rom2, stronger effect = lower value 0.975 | locus YLR384C, strain iki3, stronger effect = lower value 0.958 | locus YLR418C, strain cdc73, stronger effect = lower value 0.938 | locus YML016C, strain PPZ1, stronger effect = lower value 0.992 | locus YML032C, strain rad52, stronger effect = lower value 0.999 | locus YML120C, strain ndi1, stronger effect = lower value 0.956 | locus YML124C, strain tub3, stronger effect = lower value 0.991 | locus YMR058W, strain fet3, stronger effect = lower value 0.954 | locus YMR078C, strain ctf18, stronger effect = lower value 0.981 | locus YMR125W, strain sto1, stronger effect = lower value 0.965 | locus YMR129W, stronger effect = lower value 0.971 | locus YMR205C, strain PFK2, stronger effect = lower value 0.978 | locus YMR223W, strain ubp8, stronger effect = lower value 0.959 | locus YMR231W, strain pep5, stronger effect = lower value 0.964 | locus YMR307W, strain GAS1, stronger effect = lower value 0.961 | locus YNL067W, strain RPL9B, stronger effect = lower value 0.999 | locus YNL071W, strain lat1, stronger effect = lower value 0.984 | locus YNL128W, strain TEP1, stronger effect = lower value 0.979 | locus YNL183C, strain NPR1, stronger effect = lower value 0.97 | locus YNL209W, strain ssb2, stronger effect = lower value 0.986 | locus YNL233W, strain BNI4, stronger effect = lower value 0.986 | locus YNL248C, strain rpa49, stronger effect = lower value 0.978 | locus YNL250W, strain rad50, stronger effect = lower value 0.977 | locus YNL271C, strain bni1, stronger effect = lower value 0.967 | locus YNL298W, strain CLA4, stronger effect = lower value 0.985 | locus YNL307C, strain MCK1, stronger effect = lower value 0.99 | locus YNL322C, strain KRE1 (second series), stronger effect = lower value 0.965 | locus YNL322C, strain KRE1, stronger effect = lower value 0.995 | locus YNR049C, strain mso1, stronger effect = lower value 0.971 | locus YNR052C, strain pop2, stronger effect = lower value 0.984 | locus YOL006C, strain TOP1, stronger effect = lower value 0.964 | locus YOL012C, strain htz1 0.703 | locus YOL147C, strain pex11, stronger effect = lower value 0.978 | locus YOR001W, strain rrp6, stronger effect = lower value 0.943 | locus YOR061W, strain CKA2, stronger effect = lower value 0.992 | locus YOR069W, strain VPS5, stronger effect = lower value 0.989 | locus YOR070C, strain gyp1, stronger effect = lower value 0.991 | locus YOR080W, strain dia2, stronger effect = lower value 0.966 | locus YOR083W, strain WHI5, stronger effect = lower value 0.961 | locus YOR106W, strain vam3, stronger effect = lower value 0.943 | locus YOR136W, strain idh2, stronger effect = lower value 0.99 | locus YOR144C, strain elg1, stronger effect = lower value 0.992 | locus YOR184W, strain ser1, stronger effect = lower value 0.978 | locus YOR231W, strain MKK1, stronger effect = lower value 1.02 | locus YOR265W, strain rbl2, stronger effect = lower value 0.965 | locus YOR270C, strain vph1, stronger effect = lower value 0.957 | locus YOR290C, strain snf2, stronger effect = lower value 1.01 | locus YOR316C, strain cot1, stronger effect = lower value 0.987 | locus YPL051W, strain arl3, stronger effect = lower value 0.985 | locus YPL055C, strain LGE1, stronger effect = lower value 0.981 | locus YPL078C, strain atp4, stronger effect = lower value 0.904 | locus YPL106C, strain sse1, stronger effect = lower value 0.947 | locus YPL240C, strain hsp82, stronger effect = lower value 0.968 | locus YPL256C, strain CLN2, stronger effect = lower value 0.993 | locus YPR119W, strain clb2, stronger effect = lower value 0.986 | locus YPR141C, strain kar3, stronger effect = lower value 0.977 | locus YPR163C, strain tif3, stronger effect = lower value 0.976 | locus YPR167C, strain met16, stronger effect = lower value 0.986 | strain wtn01, stronger effect = lower value 0.981

Reference: PubChem BioAssay AID1159580 (chemical genetic matrix, 2015)
